Rows were chosen to be rich in hits. Some 1.4% of all compounds tested hit in one or more screens of this group.
S1P2 ag – agonists of human S1P2 receptor; S1P2-expressing cell line, agonist reporter read-out; activation, % at 4.5 µM; 0.46% of 97,000 active; in the data active = activation above about 16%;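 also: 0% = vehicle low control and 100% = maximal reference agonist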
PTPN22 inh 2 – inhibitors of human LYP (PTPN22) phosphatase | 0.21% of 96,000 active | Q9Y2R2 | inhibition, % at 2 µM | recombinant LYP catalytic domain, DiFMUP fluorescence;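 active = inhibition at 2 µM at or above a set limit, the screen mean plus 3 SD, cut at about 24% in these data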;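 also: 0% = DMSO with enzyme and 100% = enzyme fully blocked by orthovanadate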
Target sequence (Q9Y2R2 whole entry, looked up, the tested form may be a part): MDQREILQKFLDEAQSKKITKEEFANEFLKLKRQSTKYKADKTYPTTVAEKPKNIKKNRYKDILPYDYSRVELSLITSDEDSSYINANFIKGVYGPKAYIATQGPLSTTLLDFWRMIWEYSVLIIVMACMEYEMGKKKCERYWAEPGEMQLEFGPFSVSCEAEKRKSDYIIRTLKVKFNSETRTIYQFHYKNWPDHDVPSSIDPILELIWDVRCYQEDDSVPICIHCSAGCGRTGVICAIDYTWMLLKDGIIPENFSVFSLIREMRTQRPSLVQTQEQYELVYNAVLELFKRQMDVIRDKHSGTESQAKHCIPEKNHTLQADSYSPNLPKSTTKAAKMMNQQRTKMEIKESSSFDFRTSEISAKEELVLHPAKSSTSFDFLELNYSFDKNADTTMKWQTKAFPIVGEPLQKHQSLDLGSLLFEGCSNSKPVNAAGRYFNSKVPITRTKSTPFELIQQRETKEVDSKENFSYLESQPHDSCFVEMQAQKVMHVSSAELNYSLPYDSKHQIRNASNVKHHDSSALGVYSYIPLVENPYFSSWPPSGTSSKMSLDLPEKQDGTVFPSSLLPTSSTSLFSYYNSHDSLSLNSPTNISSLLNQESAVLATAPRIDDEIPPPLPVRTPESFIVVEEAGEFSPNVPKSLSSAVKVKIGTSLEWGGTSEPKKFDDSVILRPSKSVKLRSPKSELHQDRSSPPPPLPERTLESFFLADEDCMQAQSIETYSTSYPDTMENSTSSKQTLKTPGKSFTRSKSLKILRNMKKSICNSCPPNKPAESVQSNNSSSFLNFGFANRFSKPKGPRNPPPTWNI
S1P2 blocker – S1P2 (human) receptor antagonism. AID 736. O95136. inhibition, % at 5 µM. cell-based S1P2 antagonist assay, inhibition at 5 uM. 0.21% of 97,000 active; in the data active = inhibition above about 45%;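 also: CRE beta-lactamase reporter cells expressing human S1P2 stimulated with S1P; 0% = agonist at EC80 alone and 100% = agonist plus reference antagonist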
LYP act – LYP (human) phosphatase activation | 0.11% of 96,000 active | activation, % at 2 µM | recombinant LYP, DiFMUP fluorescence; 0 = plate median, 100 = signal doubled | AID 697;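 active = activation at 2 µM above a set limit, the mean plus 5 SD, cut at about 37% in these data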
GALR2 agonist – agonists of human galanin receptor 2 (GALR2); O43603; GALR2-expressing cells, agonist activation read-out; activation, % (test concentration not listed); 0.48% of 140,000 active; in the data active = activation above about 5%, passing the limit was not always enough;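 also: 0% = vehicle buffer wells and 100% = reference agonist at full effect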
GALR2 blocker – blocks the human galanin receptor 2; AID 828; inhibition, % at 4 µM; O43603; GALR2-expressing cells, antagonist mode; 0.39% of 140,000 active; in the data active = inhibition above about 27%;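 also: cells stimulated with galanin 1-16 at roughly its EC80; 0% = agonist challenge control and 100% = basal control without agonist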
PTPN22 act conf – confirmation of human LYP phosphatase activators | Recombinant LYP, DIFMUP fluorescence, activation; zero set by plate's median compound well | shares compounds with LYP act | AID 1031 | 100 tested, under 10 active | activation, % at 2 µM; call rule not given here
GALR2 agon conf – GALR2 (human) agonism confirmed; shares compounds with GALR2 agonist; GALR2-expressing cells, agonist activation; activation, % at 5.6 µM; 10% of 460 active; AID 864; in the data active = activation above about 8.4%;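 also: 0% = buffer-only vehicle wells and 100% = full reference agonist response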
BLA activ ctr – counter-screen for GALR2 agonists: beta-lactamase reporter activators; activation, % at 5.6 µM; CHO NFAT-bla reporter, beta-lactamase FRET activation; 10% of 460 active; AID 865; shares compounds with GALR2 agonist;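 active = activation above the screen-wide mean activation plus 3 SD, cut at about 8% in these data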;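 also: 0% = DMSO with PBS wells and 100% = thapsigargin positive control wells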
* marks the source's active call; other numbers are inactive results; . = no result given.

SMILES	S1P2 ag	PTPN22 inh 2	S1P2 blocker	LYP act	GALR2 agonist	GALR2 blocker	GALR2 agon conf	BLA activ ctr	others
Cc1oc(/C=N/NC(=O)CN(c2ccccc2Br)S(C)(=O)=O)cc1Br	-2	-25	-29	25	0	-6	.	.
CC1=CCC2COC(c3ccc[n+](Cc4ccccc4)c3)C1C2 (configuration not stated)	.	.	.	.	-1	3	.	.
CCOC(=O)C(NC(=O)c1ccccc1)=C(C)C	-2	-6	-9	6	11	-2	-1	-3
CCOC(=O)/C(C#N)=C/c1ccc(OC)c(OC)c1	-2	-3	-39	0	16*	-20	-1	-3
Cc1occc1-c1nnc(SCC(=O)Nc2nc(-c3ccccc3)cs2)o1	-8	14	-13	-12	19*	4	0	-1
COc1cccc(-n2c(SCC(=O)NCc3cccs3)nc3ccccc3c2=O)c1	.	.	.	.	-1	7	.	.
COCCNC(=O)CCCn1c(=O)c2ccccc2n(CC(=O)NCCC2=CCCCC2)c1=O	-2	2	26	-5	0	-17	.	.
CCN(CC)c1ccc2c(Cl)cc(=O)oc2c1	9	1	47*	4	9	22	2	7
COc1cc(C2=NOC(C(=O)NCc3cccs3)C2)cc(OC)c1OC (configuration not stated)	-1	0	-9	-1	88*	7	-1	-2
CC(C)CCOC(=O)C1C(c2ccccc2)C(C(=O)O)C1c1ccccc1 (configuration not stated)	-5	2	-4	-1	10	-9	0	0
Cc1ccccc1C(=O)Nc1nncs1	-5	-1	-13	4	26*	-3	-1	-3
CCc1cccc(NC(=O)NC(=O)Cn2nnc(C(=O)OC)c2C(=O)OC)c1	.	.	.	.	0	-7	.	.
CCCn1c(CC)nc([N+](=O)[O-])c1S(=O)(=O)c1ccccc1	-7	-6	36	8	-2	24	.	.
Cc1ccc(CNC(=O)N[C@@H](Cc2ccccc2)C(=O)O)cc1	.	.	.	.	-1	1	.	.
Cc1ccc(-c2c3c(=O)n(C)c(=O)n(C)c3cn2Cc2ccccc2)cc1	-5	9	-12	-9	71*	-9	0	0
CCCS(=O)(=O)c1snnc1C	-4	4	-5	-4	14*	-15	-1	0
CN1C(=O)/C(=C/c2ccccc2OCc2cccc(F)c2)NC1=S	-2	11	-20	-5	146*	-7	0	-3
O=C(/C=C/c1ccco1)Nc1ccccn1	.	.	.	.	0	-4	.	.
Cn1nc(OC(=O)Nc2ccc(F)cc2)cc1C(F)(F)F	-7	-4	-2	3	62*	-2	-1	-3
Cc1cc(=O)[nH]c(N/N=C/c2sccc2C)n1	.	.	.	.	-2	-1	.	.
COc1cccc(C(=O)N2CCC(N3CC(C)OC(C)C3)CC2)c1 (configuration not stated)	.	.	.	.	0	-16	.	.
Cc1cc(-c2c(C)[nH]n(-c3ccc(Cl)cc3)c2=O)n[nH]1	0	82*	-3	-82	-1	5	.	.
Cc1cc(C)c2c(N)c(C(=O)NCC3CCCCC3)sc2n1	-4	-9	-21	10	28*	3	0	0
CCOc1ccc(NC(=S)N2CCC(N(C)CCN3CCOCC3)CC2)cc1	.	.	.	.	-1	2	.	.
COc1cc(C2NC(=O)C(C#N)=C(S)N2c2ccc(C)cc2)ccc1OC(C)C (configuration not stated)	-3	0	-6	1	91*	-8	-1	-2
SMILES	S1P2 ag	PTPN22 inh 2	S1P2 blocker	LYP act	GALR2 agonist	GALR2 blocker	GALR2 agon conf	BLA activ ctr	others
O=C(COC(=O)c1cc(Cl)ccc1Cl)NCCN1C(=O)CSC1=O	.	.	.	.	12*	19	-1	-3
Cc1n[nH]c(C)c1N1C(=O)c2cccc3c(N4CCCCCC4)ccc(c23)C1=O	-10	4	33	-4	1	18	.	.
CCCCn1c(NC(=O)c2ccccc2)c(C#N)c2nc3ccccc3nc21	12	16	-1	-18	16*	2	6	14*
N#C/C(=C\c1cccc(NC(=O)c2ccccc2Cl)c1)C(=O)NCCc1ccccc1	.	.	.	.	-2	7	.	.
Cc1ccc(C(=O)c2cc([N+](=O)[O-])ccc2N2CCOCC2)cc1	.	.	.	.	1	6	.	.
Cc1nn(Cc2c(Cl)cccc2Cl)c(C)c1NC(=O)c1sc2ccccc2c1Cl	0	-14	-12	9	12*	-4	6	0
CCSc1nnc(NC(=O)c2csc3c2CCC(C)C3)s1 (configuration not stated)	-3	1	7	-3	-1	-9	.	.
COc1ccc(NC(=O)C2=C(C)C(=O)OC23CCC(C)CC3)cc1Cl (configuration not stated)	-1	-4	-8	4	84*	-24	-1	-1
CSc1nnc2c3cc(C)ccc3n(Cc3ccccc3)c2n1	.	.	.	.	10*	8	7	3
N#CC1=C(N)Nc2ncnn2C1c1ccccc1 (configuration not stated)	.	.	.	.	0	-1	.	.
CO/N=C/c1ccc(Sc2ccccc2)c([N+](=O)[O-])c1	9	-5	-19	2	-2	-13	.	.
CCOC(=O)c1cc(C(=O)OCC)c2ccccn2c1=O	12	-6	-24	2	15*	-8	2	6
Cc1cc(=O)[nH]c(-n2nc(C)c(Oc3ccccc3O)c2C)n1	-1	3	20	-6	32*	-31	27*	60*
Cc1ccc(NC(=O)COC(=O)/C=C/c2c(C)nn(-c3ccc(F)cc3)c2Cl)cc1F	.	.	.	.	-1	-3	.	.
CCNc1cc2n(c(=O)n1)CCc1cc(OC)c(OC)cc1-2	9	-10	-28	8	-2	-5	.	.
CCCCC(CC)C(=O)NCCc1ccc(S(N)(=O)=O)cc1 (configuration not stated)	-1	2	-10	-3	-1	10	.	.
COc1ccc(OC)c(C(=O)CSc2nc3cccnc3n2C)c1	32*	-12	-15	8	-3	8	.	.
COc1ccc(C2CC3(CC(C)(C)NC(SC)=N3)Oc3cc(O)cc(C)c32)cc1 (configuration not stated)	.	.	.	.	19*	-34	25*	84*
CN(Cc1nc(-c2ccccn2)no1)S(=O)(=O)c1ccccc1	-4	-4	23	2	10	-10	0	-2
Cc1ccc(NC(=O)CCC(=O)NNC(=O)c2ccco2)cc1C	-11	-3	7	6	18*	7	-1	-1
CCSc1nc2cc(C(=O)OC)ccc2c(=O)n1CC	-3	-5	0	1	-3	-2	.	.

From PubChem BioAssay
